Screening results from PubChem.
Compounds with a hit are over-represented: about 5.1% of the library has one in this group of screens.
Tau ThT inhib: qHTS for Inhibitors of Tau Fibril Formation, Thioflavin T Binding. recombinant tau K18 P301L, heparin-induced fibrillization, ThT fluorescence. Potency, µM (titrated, usually from 57.4 µM), without a hit: at the top dose activity, negative = inhibition, most hits filed as inhibitors. actives 2.1% (n = 270,000). AID 1460, 2008; further: potency means the concentration at half of the fitted maximal effect; nearly all actives have a fitted effect of over 55% in size
Target sequence (P10636 561-689 P618L limits assumed): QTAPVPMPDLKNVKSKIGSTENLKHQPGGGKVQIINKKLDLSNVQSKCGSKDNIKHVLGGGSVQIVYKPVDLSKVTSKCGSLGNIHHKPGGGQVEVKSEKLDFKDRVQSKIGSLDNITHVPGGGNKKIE
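Fibril formation assay: tau K18 P301L at 15 uM with trace Alexa 594 label, heparin inducer 20 uM, pH 7 sodium acetate buffer, 37 C for 6 hr; endpoint ThT signal.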
PNC inhibitor: High Content Assay for Compounds that inhibit the Assembly of the Perinucleolar Compartment; PC3M PTB-GFP, PNC prevalence imaging, 16 h; hits give low values; actives 3.1% (n = 140,000); activity change (PNC), negative = inhibition, % at 10 µM;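 active means readout at or below -70, meaning at least 70% loss of cells showing the perinucleolar compartment, a nuclear body marking cancer cells; inconclusive means readout between -30 and a set limit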;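 further: plate controls were DMSO wells for no effect and camptothecin positive control wells for full effect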
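Compounds are pinned in duplicate onto adhered PC3M cells stably expressing GFP-tagged PTB and incubated 16 h at 37 C. Cells are then fixed, nuclei stained with Hoechst, and PNC-positive cells counted.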
NPSR antag: qHTS Assay for Antagonists of the Neuropeptide S Receptor: cAMP Signal Transduction. AID 1461, 2008. actives 1% (n = 220,000). CHO-NPSR cells, cAMP TR-FRET, antagonist mode. Potency, µM (titrated, usually from 38.3 µM), inactives show at the top dose activity change, negative = inhibition, actives largely listed as inhibitors; further: potency means the concentration at half of the fitted maximal effect; nearly all actives have a fitted effect of over 50% in size
Tau fibril FP: qHTS for Inhibitors of Tau Fibril Formation, Fluorescence Polarization; Microtubule-associated protein tau (Homo sapiens), P10636; K18 P301L tau heparin fibrillization, Alexa594 FP, 6 h; Potency, µM (doses to about 57.7 µM), for the others: at the top dose activity, negative = inhibition, actives largely listed as inhibitors; actives 0.39% (n = 280,000); further: potency means the concentration at half of the fitted maximal effect; nearly all actives have a fitted effect of over 55% in size
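K18 P301L tau (15 uM unlabeled/0.24 uM Alexa 594-labeled, final) + compound + heparin 20 uM final; 100 mM NaOAc pH 7; 6 hr 37 C; ThT 30 uM final added, 1 hr RT; FP ex 555/em 632 nm.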
JMJD2E inh: qHTS Assay for Inhibitors of Human Jumonji Domain Containing 2E (JMJD2E); Lysine-specific demethylase 4E (Homo sapiens), B2RXH2; Potency, µM (series often up to 57.1 µM), without a hit: top-dose activity change, negative = inhibition, usual class: inhibitors; AID 2147, 2009; actives 1.6% (n = 230,000); JMJD2E catalytic domain, FDH-coupled NADH fluorescence (FDH is formaldehyde dehydrogenase);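 further: potency means the concentration at half of the fitted maximal effect; 0% = wells with enzyme and -100% = buffer wells without enzyme; nearly all actives have a fitted effect of over 50% in size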
Target sequence (B2RXH2 1-337 limits assumed): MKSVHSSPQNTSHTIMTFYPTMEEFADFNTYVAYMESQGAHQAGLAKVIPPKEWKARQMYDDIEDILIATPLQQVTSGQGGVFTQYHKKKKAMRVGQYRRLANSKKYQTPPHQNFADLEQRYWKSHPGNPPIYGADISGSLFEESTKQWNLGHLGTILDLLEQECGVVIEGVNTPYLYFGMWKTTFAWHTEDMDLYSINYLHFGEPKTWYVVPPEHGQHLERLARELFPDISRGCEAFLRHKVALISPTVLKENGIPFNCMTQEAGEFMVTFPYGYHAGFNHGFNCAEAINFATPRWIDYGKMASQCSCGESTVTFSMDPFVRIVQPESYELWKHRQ
Tau fluor cs: Counterscreen qHTS for Inhibitors of Tau Fibril Formation, Fluorescence Polarization; tau K18 P301L (four-repeat tau fragment) Alexa594 fluorescence, heparin fibrillization; actives 0.93% (n = 280,000); Potency, µM (series often up to 57.7 µM), without a hit: top-dose activity change, negative = decrease; further: potency means the concentration at half of the fitted maximal effect; nearly all actives have a fitted effect of over 55% in size
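Human K18 P301L tau (15 uM unlabeled plus 0.24 uM Alexa 594-labeled, final) in 100 mM sodium acetate pH 7 was mixed with compound and 20 uM heparin and incubated 6 hr at 37 C.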
* hit, by the source's call; ? = inconclusive; · = no result given; [ ] = dose if it differs, or a comment. Unless noted, the call rests on the fitted dose curve; in most records, active means well fitted curve in the direction sought with a large enough effect; inconclusive means small, poorly fitted or top-dose-only effect, or another doubt; inactive means no such curve, though single readings can be large; an effect the other way counts as inactive or inconclusive. Unless noted, on the % scale 0 is the no-effect control and ±100 the full control effect.

SMILES	Tau ThT inhib	PNC inhibitor	NPSR antag	Tau fibril FP	JMJD2E inh	Tau fluor cs
Nc1cc2nc3ccccc3nc2cc1N	10µM*	·	18%[7.67 µM]	?	-2%	?
C=CCSc1nc2c(c(-c3ccsc3)c1C#N)CN(C)CC2	14µM*	·	-37%	?	?	20µM*[quencher]
O=C(O)c1ccccc1O	-8%	?	22%	-6%	?	-8%
S=C(S)N1CCCC1	32µM*	·	?	?	?	-14%
CN(C)C1C(=O)C(C(N)=O)C(=O)C2(O)C(=O)C3C(=O)c4c(O)cccc4C(C)(O)C3C(O)C12 (stereo unspecified)	4.5µM*	·	·	20µM*	·	?
CCn1c(C)[n+](CC)c2ccc(S(=O)(=O)NC)cc21	1%	·	12%	0%	7.9µM*	4%
CCc1c(C(=O)OC)ncc2[nH]c3cc(OC)c(OC)cc3c12	?	·	-15%[46.1 µM]	6%	?	16µM*[quencher]
COc1cc(C(=O)NCCSc2c(-c3ccccc3)[nH]c3ccccc23)cc(OC)c1OC	-9%	·	·	-2%	·	8.9µM*[quencher]
Oc1ccc(Cl)cc1Cc1cc(Cl)ccc1O	?	-1	-12%	?	-4%	11µM*[quencher]
Nc1c(C(=O)NCc2ccco2)c2nc3ccccc3nc2n1Cc1ccccc1	?	-1	?	?	?	?
CC(C)CN(C(=O)CN1CC=C(c2ccccc2)CC1)c1c(N)n(CC(C)C)c(=O)[nH]c1=O	-17%	·	0%	-10%	28µM*	-8%
COc1ccccc1N1C(=O)NC(=O)/C(=C/c2ccc3c4c(cccc24)CC3)C1=O	-7%	21	10µM*	0%	9%	-11%
O=C(NCNC(=O)N[C@H]1C(=O)NC(=O)N1CO)N[C@H]1C(=O)NC(=O)N1CO	·	·	·	·	6%[25.5 µM]	·
NC(=O)CI	-6%	·	-10%[46.1 µM]	-5%	32µM*	-6%
Brc1c(Br)c(Br)c2n[nH]nc2c1Br	3%	·	-8%[46.1 µM]	?	?	-16%
CS(=O)c1ccc(-c2nc(-c3ccc(F)cc3)c(-c3ccncc3)[nH]2)cc1 (stereo unspecified)	6%	·	·	-8%	?	-1%
COc1ccc2c(c1)CC[C@@H]1[C@@H]2CC[C@]2(C)[C@@H](NCCCCCCN3C(=O)C=CC3=O)CC[C@@H]12	-12%	·	·	1%	·	-5%
CC(C)=CCCC(C)C1CC[C@@]2(C)C3=C(CC[C@@]12C)C1(C)CCC(O)C(C)(C)C1CC3 (stereo partly specified)	?	·	·	-7%	-9%	-12%
CCCCC/C=C\C/C=C\C/C=C\CCCCC(=O)NCCO	5%	·	·	-6%	-3%	-1%
C/C(=N\Nc1cccc2ccccc12)c1c(O)n(Cc2ccccc2)c(=O)[nH]c1=O	18µM*	-26	19%[46.1 µM]	?	?	?
Oc1ccc(/C=N/NP(=S)(c2ccccc2)c2ccccc2)c(O)c1O	25µM*	38	?	?	14µM*	?
COc1ccc(N2C(=O)NC(=O)/C(=C/c3ccc([N+](=O)[O-])s3)C2=O)cc1	·	·	-32%	32µM*	20µM*	?
C[C@@H]1Cc2c(Cl)cc(C(=O)N[C@@H](Cc3ccccc3)C(=O)O)c(O)c2C(=O)O1	-15%	·	·	-9%	·	-3%
Cn1cccc1/C=C1/C(=O)NC(=O)N(C(C)(C)C)C1=O	-7%	·	2%	-1%	4%	0%
CNCCc1ccc(O)c(O)c1	?	·	?	-13%	14µM*	-19%
SMILES	Tau ThT inhib	PNC inhibitor	NPSR antag	Tau fibril FP	JMJD2E inh	Tau fluor cs
CC(C)N1C(=O)/C(=C/C=C/c2ccco2)C(=O)N(Cc2ccco2)C1=O	28µM*	?	?	?	-28%	-30%
COC(=O)c1nc(-c2ccc3c(n2)C(=O)C(N)=C(OC)C3=O)c(N)c(-c2ccc(OC)c(OC)c2O)c1C	·	·	-27%	?	20µM*	?
CCOc1ccc2nc(N=Nc3c(O)[nH]c(=O)[nH]c3=O)sc2c1	4.5µM*	·	49%	1%	-1%	-17%
C[n+]1cccc(C(=O)NCC2CCCO2)c1 (stereo unspecified)	4%	-19	4%	4%	?	7%
O=C1NC(=O)C2(Cc3ccccc3N3CCCC32)C(=O)N1c1ccc(Cl)cc1 (stereo unspecified)	?	-5	-2%[46.1 µM]	?	25µM*	-6%
O=c1[nH]c(=S)[nH]c(O)c1N=Nc1ccc(S(=O)(=O)N2CCc3ccccc32)cc1	5µM*	·	-21%	9%	-6%	?
COc1ccc(C(O)P(=O)(OC2CCCCC2)c2ccc(N(C)C)cc2)cc1OC (stereo unspecified)	-9%	-6	-9%[46.1 µM]	?	-10%	-3%
COc1ccc(Cn2c(O)c(C=NCCN3CCOCC3)c(=O)[nH]c2=O)cc1	-7%	34	-8%[46.1 µM]	4%	-18%	?
CC(C)[C@@]1(NC(=O)[C@@H]2C[C@@H]3c4cccc5[nH]cc(c45)C[C@H]3N(C)C2)O[C@@]2(O)[C@@H]3CCCN3C(=O)[C@H](Cc3ccccc3)N2C1=O	?	-6	2µM*	?	?	2.8µM*[quencher]
COc1ccc(NC(=O)CSc2oc(-c3cccs3)nc2S(=O)(=O)c2ccccc2)c(OC)c1	2%	·	·	-6%	·	?
CCCCCC1C(=O)O[C@H](C)[C@@H](NC(=O)c2cccc(NC=O)c2O)C(=O)OC(C)C1OC(=O)CC(C)C (stereo partly specified)	-9%	·	·	8%	?	-29%
COC(=O)C1=Nc2ccccc2/C1=C\c1c(O)n(-c2ccc(Br)cc2)c(=O)[nH]c1=O	-3%	-124*	-26%	10%	4%	1%
CCc1ccc(CNC(=O)c2ccc3c(c2)N=C(C)c2cc(C)ccc2S3)cc1	-15%	·	·	?	·	-27%
CC[C@@]1(O)C(=O)OCc2c1cc1n(c2=O)Cc2cc3c(O)cccc3nc2-1	-12%	·	·	-7%	·	-6%
O=C(Nc1cccc(OC(=O)N2CCOCC2)c1)N1CCOCC1	-1%	?	-2%[46.1 µM]	-2%	0%	2%
CCOc1ccc(NC(=O)C2C(C(=O)O)C3(Cl)C(Cl)=C(Cl)C2(Cl)C3(Cl)Cl)cc1 (stereo unspecified)	?	·	29%	3%	-16%	-26%
